Laboratory results taken from PubChem BioAssay AID686978 (National Center for Advancing Translational Sciences (NCATS), 2013).
Values joined by “and” are separate entries in the source; they are usually repeats but may differ in a detail not shown here. Identical values can stand only once. In all, about 420,000 compounds went through this assay and about 64,000 (15%) were called active. Roughly 27% stayed inconclusive and do not appear here. Not all results are given here. Values without a mark were called inactive. Calls come from the whole dose curve; as a rule, active = well fitted inhibition curve with a large enough effect; inconclusive = small, poorly fitted or top-dose-only effect; inactive = flat fitted curve, though single readings scatter.

Assay: qHTS for Inhibitors of human tyrosyl-DNA phosphodiesterase 1 (TDP1): qHTS in cells in absence of CPT; note: nearly all actives have a fitted effect of over 55% in size
Settings: DT40 Tdp1-/- hTDP1 cells, no CPT, ATP luminescence, 48 h; activity change, negative = growth inhibition: at 46.2 µM (top of the series)
Summary of the method: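 Compound effects on proliferation are scored in DT40 Tdp1-/-;hTDP1 cells in the absence of CPT. ATP levels (CellTiter-Glo luminescence) are recorded after a ≥48 hr, 37 °C incubation.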
% is set by controls: 0 for no effect and ±100 for the full control effect; potency is the fitted concentration of half-maximal effect.

Structure (SMILES)	activity change, negative = growth inhibition	Potency
COc1ccccc1CN1CC(C(=O)NCCc2cn[nH]c2)CCC1=O (stereo not drawn)	-17.8%	–
COc1ccc(-c2cc(NC=O)c3ncc(-c4cccc(C(=O)N(C)C)c4)n3c2)c(OC)c1	–	16.4 µM (active)
O=C(NCc1ccncc1)c1cccc(NS(=O)(=O)c2ccc(F)c(F)c2)c1	-8.99%	–
O=C(Nc1cccnc1Oc1ncnc2cc(Cl)ccc12)c1ccc(F)cc1	1.07%	–
Cc1[nH]n(-c2ccc([N+](=O)[O-])cc2)c(=O)c1C=NCCN1CCN(C(=O)c2ccccc2F)CC1	–	14.6 µM (active)
COc1ccc(-c2cc(C)nc3nc(N)nn23)cc1	-2.44%	–
CCCn1c(SCC(=O)Nc2ccc(C)c(S(=O)(=O)N3CCOCC3)c2)n[nH]c1=O	-12.2%	–
Cc1cc(C)c(NC(=O)CN2CCCCCC2)c(C)c1	20.9%	–
COc1ccccc1CNC(=O)COn1nnc2ccc(S(=O)(=O)N3CCOCC3)cc21	-30%	–
CCN(CC)CCCNC(=S)N(CCO)Cc1cc2cc3c(cc2[nH]c1=O)OCO3	-11.1%	–
COc1cc(-c2nnn(CC(=O)NCc3ccccc3)n2)cc(OC)c1OC	–	14.6 µM (active)
Cc1ccc(Cn2c(CCCNC(=O)C3CCCCC3)nc3ccccc32)cc1	–	20.6 µM (active)
Cc1ccccc1C1CC(c2cccs2)=NN1S(C)(=O)=O (stereo not drawn)	-7.12%	–
Cc1oc(C)c(C(=O)NCCCC(=O)O)c1C(=O)NCCCC(=O)O	-25.2%	–
CC(C)CCN1CCN=C1N(C)C	-7.35%	–
Cc1cccc(C)c1NC(=O)N1CC(C)OC(C)C1 (stereo not drawn)	19.8%	–
CCNC(=O)C1CCCN(C(=O)c2ccc(OC)cc2OC)CC1 (stereo not drawn)	-2.02%	–
O=C(Nc1nnc(S(=O)(=O)N2CCCCCC2)s1)c1cccc(Br)c1	–	4.61 µM (active) and 20.6 µM (active)
COC(=O)C1=C(C)OC(N)=C(C#N)C1c1cc(OC)ccc1OC (stereo not drawn)	-29.9%	–
CN(C)CCNC(=O)C(C(=O)c1ccccc1)n1ccccc1=O (stereo not drawn)	-6.39%	–
CCc1nccn1S(=O)(=O)c1cccc([N+](=O)[O-])c1	0.702%	–
COC(=O)C[C@@H]1C=C[C@@H](NC(=O)c2cccnc2)[C@@H](CO)O1	-1.14%	–
Cc1nc2ccccc2nc1N/N=C/c1ccc(O)cc1O	–	4.11 µM (active)

Structure (SMILES)	activity change, negative = growth inhibition	Potency
Cc1ccc(NS(=O)(=O)c2c(C)[nH]c(C)c2C(=O)N2CCCCC2)c(C)c1	-17.5%	–
Cc1cc(C(=O)NCC2Cc3cccc(-c4cncnc4)c3O2)c(C)o1 (stereo not drawn)	0.211%	–
COc1ccc(OC)c(NC(=O)c2cc(-c3cc(F)ccc3OCC3CCCO3)n[nH]2)c1 (stereo not drawn)	–	9.2 µM (active)
CC(C)(C)NC(=O)NC(=O)COC(=O)CCC1CCCCC1	-5.88%	–
Cc1ccc(-c2cc(C(=O)NN)n[nH]2)o1	-13%	–
Cc1cc(C)cc(Oc2c(C(F)(F)F)oc3cc(OCC(=O)O)ccc3c2=O)c1	-19%	–
COc1ccc(NC(=S)N2N=CCC2c2ccccc2)cc1 (stereo not drawn)	6.67%	–
Cc1[nH][nH]c(=O)c1N=Nc1ccccc1	-5.5%	–
C=CCc1ccc(OCC(O)CN2CCN(Cc3ccccc3)CC2)c(OC)c1 (stereo not drawn)	-1.24%	–
CS(=O)(=O)c1ccc2nc(NC(=O)CN3CCCCCC3)sc2c1	-4.58%	–
COc1cc(SC)ccc1C(=O)NNC(=O)C1COc2ccccc2O1 (stereo not drawn)	-5.11%	–
CC(C)(C)NC(=O)/C(=C/c1cccnc1)NC(=O)c1ccco1	2.45%	–
O=C(CNC(c1ccccc1)c1ccccc1)Nc1ccc(F)cc1	-23.5%	–
O=C(CCCN1C(=O)c2ccccc2C1=O)Oc1ccc(Cl)cc1	-8%	–
CCCCC/C=C\C/C=C\CCCCCCCCCC(=O)O	6.04% [at 4.12 µM]	–
O=C(NNS(=O)(=O)c1ccc(F)cc1)c1cnccn1	-10%	–
COc1ccccc1C(=O)NCc1nnc(SC(C)C(=O)Nc2nccs2)n1C (stereo not drawn)	21.3%	–
CCn1cc(S(=O)(=O)c2cccc(C)c2)c(=O)c2cc(F)c(N3CCN(C)CC3)cc21	6.93%	–
CC1(C)OC2CC3C4CCC5=CC(=O)CCC5(C)C4(F)C(O)CC3(C)[C@]2(C(=O)CCl)O1 (stereo partly drawn)	-19.2%	–
CSc1ccc(NC(=O)N2CC(C)OC(C)C2)cc1 (stereo not drawn)	-12.9%	–
Cn1nccc1C(=O)NCC1CCC2(CCN(Cc3c(O)ccc4ccccc34)CC2)O1 (stereo not drawn)	-21.7%	–
CCOC(=O)Nc1ccccc1N1C(=O)c2ccccc2C1=O	7.52%	–
CCc1c(-c2ccc(F)cc2)ncn1Cc1cccc(-c2ccccc2)c1	–	11.6 µM (active)

Structure (SMILES)	activity change, negative = growth inhibition	Potency
O=S(=O)(N1CCOCC1)N1CCN(c2ccccc2F)CC1	-6.21%	–
Cc1ccc(C)c(NC(=O)NNC(=O)c2ccc3ccccc3c2O)c1	-26.2%	–
COc1cc2c(cc1OC)CN(C(=O)c1ccc(S(=O)(=O)N3CCCCCC3)cc1)CC2	–	14.6 µM (active)
CCOC(=O)N/N=C1\CC(C)S(=O)(=O)c2ccc(Cl)cc21 (stereo not drawn)	-29.5%	–
CCOc1ccccc1N(C)C(=O)c1cc2c(s1)-c1ccccc1OC2	–	16.4 µM (active)
COc1cccc(-c2ccc3c(c2)S(=O)(=O)c2cccc(C(=O)O)c2C3=O)c1OC	3.86%	–
O=C(CSc1nccc(=O)[nH]1)Nc1ccc(N2CCOCC2)c(Cl)c1	-14.9%	–
CCOC(=O)c1ccc(NC(=O)c2cc(=O)[nH]c3ccccc23)cc1	-22.2%	–
OCC[C@H]1C[C@H](O)[C@@H](O)[C@]2(CCc3ccccc3O2)O1	-2.75%	–
CC1(C)NC(=O)N(CC(=O)N2CCN(S(=O)(=O)c3ccccc3F)CC2)C1=O	3.77%	–
C=CCn1c(SCC(=O)Nc2nc3ccccc3s2)nnc1-c1ccccc1O	-19.3%	–
O=S1(=O)CC(N2CCN(CCO)CC2)CN1Cc1cn(Cc2cccc(Cl)c2)nn1 (stereo not drawn)	6.99%	–
O=C1C2C3C=CC(C3)C2C(=O)N1c1ncc([N+](=O)[O-])s1 (stereo not drawn)	11.5%	–
O=C1C2(c3ccccc3)CN(CCCO)CC1(c1ccccc1)CN(CCCO)C2	-8.84%	–
O=[N+]([O-])c1ccc(C=Nc2ccc(Cl)cc2Cl)s1	–	13 µM (active)
COc1ccc(NC(=O)NC(C)c2c(-n3cccc3)sc(C)c2C)cc1OC (stereo not drawn)	–	16.4 µM (active)
Cc1cc(C)cc(C(=O)N2CCN=C2SCc2ccc([N+](=O)[O-])cc2)c1	-40.8%	–
COc1ccc(CNc2ncncc2-c2ccccc2OC)c(OC)c1	-11.4%	–
CCOC(=O)C1CCN(Cc2c(C(=O)N3CCOCC3)nc3c(C)cccn23)CC1	-8.96%	–
O=C(NC(=S)Nc1ccccc1C(=O)O)c1ccc(-c2ccc(Br)cc2)o1	-10.9%	–
Cc1sc2ncnc(N3CCC(C(=O)Nc4nc5ccc(Cl)cc5s4)CC3)c2c1C	–	7.31 µM (active)
CCCCCCOC(=O)NCC(O)c1ccccc1 (stereo not drawn)	-20.7%	–
